Source: PubChem BioAssay AID2639 (National Center for Advancing Translational Sciences (NCATS), 2010)
Active and inactive are the calls of the source. Entries that show only a call come without a potency. Calls come from the whole dose curve.

Experiment: Platelet Aggregation Secondary Assay for Inhibitors of Platelet Integrin alphallb-beta3
Details: platelet-rich plasma, ADP-induced aggregation, absorbance 563 nm
Text: NIH Molecular Libraries Probe Production Network [MLPCN] NIH Chemical Genomics Center [NCGC] MLPCN Grant: 1 R03 MH083257-01 Assay Provider: Barry Coller, Rockefeller University NCGC Assay Overview: The alphaIIbbeta3 receptor plays a vital role in hemostasis and thrombosis, where receptor deficiency causes the hemorrhagic disorder, Glanzmann thrombasthenia, and uncontrolled receptor activation causes thrombosis and blood vessel occlusion. Small molecule inhibitors of alphaIIbbeta3, tirofiban and eptifibatide, have undesirable side effects thought to arise from conformational changes in alphaIIbbeta3. These changes transiently activate the receptor to cause spontaneous platelet aggregation and thrombus formation. […] This secondary assay measures platelet aggregation (Blue et al., 2008). Platelets are induced to aggregate and aggregation is tracked by the change in absorbance over time. Inhibitors of alphaIIbbeta3 block platelet aggregation and decrease the rate of change in absorbance.
NCGC Assay Protocol Summary: Untreated 96-well polystyrene plates (Nunc, Rochester, NY) were blocked for at least 1 hour with HBMT (138 mM NaCl, 12 mM NaHCO3, 10 mM HEPES, 2.7 mM KCl, 0.4 mM NaH2PO4, 0.1% glucose, 0.35% BSA, pH 7.4). Compounds (33 uL in HBMT) and citrated platelet-rich plasma (67 uL) were added to the wells. After plates equilibrated at 37 C in the plate reader (SpectraMax; Molecular Devices, Sunnyvale, CA) for 10 minutes, aggregation was initiated by adding ADP (5 uM final concentration; Chrono-Log Corp, Havertown, PA). Absorbance (Abs) was measured at 563 nm every 10 seconds with 3 seconds of shaking between determinations for 8 minutes. Reference Blue R, Murcia M, Karan C, Jirouskova M, and Coller BS. Application of high-throughput screening to identify a novel alphaIIb-specific small- molecule inhibitor of alphaIIbbeta3-mediated platelet interaction with fibrinogen. Blood. 2008, 111(3):1248-56

| SMILES | outcome | Potency |
| --- | --- | --- |
| O=c1cc(N2CCNCC2)nc2sc(C3CC3)nn12 | inactive |  |
| CCc1nn2c(=O)cc(N3CCNCC3)nc2s1 |  | 8.4 µM (active) |
| CCc1nn2c(=O)c(C)c(N3CCNCC3)nc2s1 | inactive |  |
| CCc1nn2c(=O)c(F)c(N3CCNCC3)nc2s1 |  | 8.3 µM (active) |
| CCc1nn2c(=O)cc(N3CCN(C)CC3)nc2s1 | inactive |  |
| Cc1nn2c(=O)cc(N3CCNCC3)nc2s1 | inactive |  |
